In the library only some 6% were active in any assay of this set; here they are far more common.
DRD3 antagonist: blocks the human D3 dopamine receptor; D3R cells, DiscoveRx beta-arrestin luminescence, antagonist mode; stronger effect = lower value; AID 652054; P35462; 360,000 tested, 2.5% active; max response, negative = inhibition, %; in the data active means max response below about -50%; further: on the % scale 0 is the no-effect control and ±100 the full control effect
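Cells expressing the human receptor were seeded at 1500 cells/well, incubated overnight at 37 degrees C in 5% CO2, then exposed to library compounds with dopamine controls for 90 minutes at 37 degrees C before luminescent detection.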
D1 ag: human D1 receptor agonism; P21728; HEK293 T-REx D1 cells, calcium flux, agonist mode; activation, % at 2 µM; 360,000 tested, 1% active; in the data active means activation above about 30%; further: 0% is about no effect
Target sequence (P21728 whole entry, looked up): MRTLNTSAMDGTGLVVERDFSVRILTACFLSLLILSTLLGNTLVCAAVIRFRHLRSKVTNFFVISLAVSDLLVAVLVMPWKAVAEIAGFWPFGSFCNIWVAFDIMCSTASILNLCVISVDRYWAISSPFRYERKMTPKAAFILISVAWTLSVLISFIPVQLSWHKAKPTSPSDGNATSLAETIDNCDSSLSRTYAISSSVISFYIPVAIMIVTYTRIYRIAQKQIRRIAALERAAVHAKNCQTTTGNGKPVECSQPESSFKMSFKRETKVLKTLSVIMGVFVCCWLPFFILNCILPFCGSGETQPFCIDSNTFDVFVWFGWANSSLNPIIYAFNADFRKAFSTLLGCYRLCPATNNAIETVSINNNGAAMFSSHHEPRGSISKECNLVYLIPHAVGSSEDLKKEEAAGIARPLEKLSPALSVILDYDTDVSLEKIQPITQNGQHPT
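Agonism was scored from calcium flux recorded over 180 s (1 read/s) after pintool compound addition, following a 10-cycle baseline. Cells were inducible force-coupled HEK293 TREx D1, plated overnight at 30 C and loaded with no-wash calcium dye.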
D1 PAM: human D1 dopamine receptor positive modulation. HEK293 TREx D1 cells, calcium flux, dopamine EC20 potentiation. potentiation, % at 10 µM. 360,000 tested, 0.036% active. AID 504651; in the data active means potentiation above about 30%; further: 0% is about no effect
D1 antag: blocks dopamine activation of the human D1 receptor; P21728; HEK293 TREx D1 cells, calcium flux, dopamine EC80; stronger effect = lower value; activity change, negative = inhibition, % at 10 µM; 360,000 tested, 3.2% active; in the data active means activity change below about -30%; further: on the % scale 0 is the no-effect control and ±100 the full control effect
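Tetracycline-induced HEK293 T-REx cells with force-coupled D1 receptor were loaded with a no-wash calcium dye. Compound was added after a 10 s baseline and read kinetically for 180 s; EC80 dopamine was then added and calcium flux followed another 180 s.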
D3 ag: D3 dopamine receptor (human) agonism | D3R DiscoveRx beta-arrestin cells, luminescence, 90 min | AID 652048 | max activation, % | P35462 | 410,000 tested, 0.58% active; in the data active means max activation above about 30%; further: 0% is about no effect
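Agonist-mode cell screen: cells plated at 1500/well and incubated overnight at 37 °C, then exposed to library compounds for 90 min at 37 °C. Detection reagent was added for 30–60 min at room temperature, and luminescence was read.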
Numbers without * were called inactive.

For O=C1c2ccccc2S(=O)(=O)N1Cc1nnc(-c2ccccc2Br)o1 the results were DRD3 antagonist -9, D1 ag 3, D1 PAM -16, D1 antag -11 and D3 ag 1.
`Cc1ccc(NC(=O)CN2C(=O)CCc3cc(S(=O)(=O)N4CCOCC4)ccc32)cc1N(C)C` gave D1 ag 5, D1 PAM 0, D1 antag 5 and D3 ag 3.
`COc1ccc(N2CCN(C(=O)CCC(=O)N3CCOc4ccc(C)cc43)CC2)cc1` gave DRD3 antagonist -1, D1 ag 6, D1 PAM -3, D1 antag -34* and D3 ag 0.
COc1ccccc1NC(=O)c1c(C)cc(C)nc1SCC(=O)Nc1cccc(C)c1 was read as D1 ag 72*, D1 PAM 0, D1 antag -1 and D3 ag 3.
COc1ccc(-c2noc3c2-c2nc(C(C)C)sc2CC3)cc1 was read as DRD3 antagonist 114 and D3 ag -3.
CC(=O)Nc1ccc(NC(=O)Nc2ccc(C)cc2C)cc1 was read as DRD3 antagonist -19, D1 ag 1, D1 PAM -2, D1 antag -2 and D3 ag -12.
CCC(C)NC(=O)c1cc(Sc2cccc(Cl)c2)nc2ccccc12 (centres undefined) was read as D1 ag 19, D1 PAM -2, D1 antag -61* and D3 ag 24.
`O=[N+]([O-])c1ccc(CN2CCN(c3ccc(Cl)cc3)CC2)o1` gave DRD3 antagonist -27, D1 ag 5, D1 PAM 0, D1 antag -32* and D3 ag -14.
Screening Cc1nc(Nc2ccccc2)sc1C(=O)c1ccccc1 returned DRD3 antagonist 0, D1 ag 13, D1 PAM -2, D1 antag -33* and D3 ag -10.
For Cc1ccc(S(=O)(=O)N2CCC(C(=O)NCC3CC3)CC2)cc1 the results were DRD3 antagonist 0, D1 ag -4, D1 PAM -1, D1 antag 9 and D3 ag 6.
O=C(CSc1nnc(CCCN2C(=O)c3cccc4cccc(c34)C2=O)n1-c1ccccc1)N1CCCCC1 was read as DRD3 antagonist -8, D1 ag 3, D1 PAM -7, D1 antag -79* and D3 ag -1.
Screening CN(C)CCNC(=O)c1cccc2ccc(-c3ccc(-c4ccccc4)cc3)nc12 returned DRD3 antagonist -23 and D3 ag -17.
Screening O=C1c2ccccc2C(=O)c2c1oc(C(F)(F)F)c2C(=O)c1ccccc1 returned DRD3 antagonist -70*, D1 ag 0, D1 PAM 3, D1 antag -7 and D3 ag -20.
Screening Clc1cccc(C2Nc3cccc4cccc(c34)N2)c1Cl returned DRD3 antagonist 3, D1 ag 2, D1 PAM -12, D1 antag -36* and D3 ag -5.
For CC(C)c1nn2c(=O)cc(COC(=O)c3ccccc3NC(=O)c3cccc(Cl)c3)nc2s1 the results were D1 ag -2, D1 PAM 0, D1 antag 5 and D3 ag 19.
Screening Nc1nc(N2CCN(C(=O)c3ccco3)CC2)nc2ccccc12 returned DRD3 antagonist 11, D1 ag -1, D1 PAM -1, D1 antag -14 and D3 ag -6.
Screening CCOC(=O)C1CCCN(c2nc3ccccc3nc2C(C#N)C(=O)NCc2ccccc2)C1 (centres undefined) returned DRD3 antagonist -2, D1 ag 33*, D1 PAM -9, D1 antag -3 and D3 ag 6.
`COc1ccc(CNCCCSc2ncccn2)c(OC)c1` gave DRD3 antagonist -14, D1 ag 5, D1 PAM -4, D1 antag -5 and D3 ag -4.
`Cc1nc(N2CCN(c3ccccn3)CC2)c2c(C)c(C(=O)Nc3c(F)cc(F)cc3Br)sc2n1` gave DRD3 antagonist 40, D1 ag 3, D1 PAM 0, D1 antag 7 and D3 ag 39*.

Bioassay records from PubChem.
